Each structure is given as a SMILES string. Among all 48,000 compounds or so, about 13,000 (27%) showed an effect of 50% or more. Some of the results follow.

In the assay the test system is Wolbachia pipientis. The assay can be described thus: Anti-Wolbachia Cell-Based Screen. Format: functional. Details: scale not given: in the data most compounds retested in dose-response had high values. The conditions noted are these: 5 µM.
With `CS(=O)(=O)CCSc1cccc(C#N)c1`, the “Percent Effect” value is recorded as -1.405%.

With `CCN1CCC12CCN(C(=O)c1ccsc1)C2.O=C(O)C(F)(F)F` (stereo not drawn), the “Percent Effect” value is given as -5.276%. For the molecule `CCSc1ccc(C(=O)N2CCC3(CC2)[C@H](O)C[C@@H]3O)s1`, the “Percent Effect” value is 100.2%. As to `Cc1cc(N2CCCC(OC(=O)CCc3cnn(C)c3)C2)nc(C)n1` (stereo not drawn), the “Percent Effect” value was 0.03167%.

Consider `CCc1nnc(C(C)N2CCN(CCC(C)(C)C)CC2)o1` (stereo not drawn), for which the “Percent Effect” value worked out at 109.6%. `Cc1cnn(C2CCCN(C(=O)c3sccc3-n3cnnn3)C2)c1` (stereo not drawn): the “Percent Effect” value worked out at -13.25%. As to `O=C1CCC2(CCOC2)CN1CCCOc1cccnc1` (stereo not drawn), the “Percent Effect” value is listed as 36.56%. Regarding `CCCSc1nc(N)c(NC(=O)c2ccc(OC)c(OC)c2)c(=O)[nH]1`, the “Percent Effect” value is recorded as -5.573%. As to `O=C(NCCc1ccncc1)c1cccnc1OCC(F)(F)F`, the “Percent Effect” value worked out at 113.2%. On to `COCCCn1ccc(NC(=O)NCCn2ccnc2)n1`, for which the “Percent Effect” value stood at -3.976%. Take `Cc1nccc(NCc2cncc3c2CCN(CC2CCOC2)C3)n1.Cl.Cl` (stereo not drawn): the “Percent Effect” value worked out at 113.7%. Take `O=C1CCC(C(=O)N2CCOC(Cc3ccc(F)cc3)C2)=NN1` (stereo not drawn): the “Percent Effect” value is -6.141%. For `CNc1nc(CNC(=O)Nc2cccc(COCCOC(C)C)c2)cs1`, the “Percent Effect” value is recorded as -6.236%.

Consider `c1ncc2c(n1)CN(c1ncnc3[nH]ccc13)CC2`, for which the “Percent Effect” value was 97.2%. Take `O=C(Cc1ccncc1)N1CCC2(CC1)CC(c1ccccc1)CO2.O=C(O)C(F)(F)F` (stereo not drawn): the “Percent Effect” value stood at 104.1%. As to `O=C(Cc1ccccn1)N1CCc2nc(-c3cnccn3)nc(O)c2C1`, the “Percent Effect” value is -13.11%. As for `COc1ccc(-n2ccc(C(=O)N(C)C(C)C3(C)CC3)n2)cc1` (stereo not drawn), the “Percent Effect” value is 114.7%.

Turning to `CC(c1cccs1)N(C)C(=O)c1cc(CN(C)Cc2ccccc2)on1` (stereo not drawn), the “Percent Effect” value is -11.33%. Take `CCCOc1cccc(CNC(=O)CN2CCN(C)CC2C)c1` (stereo not drawn): the “Percent Effect” value stood at -6.684%.

On to `Cc1nc(Nc2ccccn2)cc(C2CCCN2Cc2ncc[nH]2)n1` (stereo not drawn), for which the “Percent Effect” value is 129.4%. The same measure for `Cc1ccccc1C(NC(=O)CCCS(C)(=O)=O)C(C)(C)C` (stereo not drawn): -11.53%; for `COc1ncccc1C(=O)N1CCn2c(COCC3CC3)cnc2C1C` (stereo not drawn): -2.491%; for `COCCN1CC[C@@H](O)[C@@H]1Cc1ccccc1.O=C(O)C(F)(F)F`: 8.923%. Consider `CCN(Cc1cccc2c1OCCO2)C(=O)NC(C)(C)C`, for which the “Percent Effect” value is -7.864%.

Consider `O=C(CCc1nccs1)N1CCN(c2ccccn2)CC1`, for which the “Percent Effect” value came out at 104.9%. In the case of `c1cc2c(cc1-c1noc3c1CN(C1CCSC1)CC3)OCO2` (stereo not drawn), the “Percent Effect” value is 2.821%. `CCc1csc(C2CCCN(C(=O)c3ccccn3)C2)n1` (stereo not drawn): the “Percent Effect” value is reported as 106.7%. Regarding `Cc1ccc(CN2CCCC2(C(N)=O)c2cnccn2)c(C)c1` (stereo not drawn), the “Percent Effect” value is recorded as 148.6%.

Regarding `O=C(O)c1cccc(N2C[C@H](NC(=O)C3CCOCC3)[C@@H](C3CC3)C2)n1`, the “Percent Effect” value is reported as -12.83%. The same measure for `O=C1CC2(CCN(C(=O)c3ccncc3)CC2)Oc2c(Cl)cc(Cl)cc21`: 113.6%; for `CN(C)C(=O)CN1CCCC1c1cccc(Cc2ccccc2F)n1` (stereo not drawn): 121.7%. Consider `N#Cc1cc(N2CCC(S(N)(=O)=O)CC2)c2ccccc2n1`, for which the “Percent Effect” value is recorded as -5.494%.

`O=C(CCc1c[nH]cn1)N1CC[C@@H](c2ccc3ccccc3c2)[C@H](O)C1`: the “Percent Effect” value is reported as -1.023%. With `CCNC(=O)Cc1ccc(-c2cccc3c2CCNC3)cc1` the figure was 110.7%; with `COc1ccccc1C1(O)CCCN(C(=O)c2cnc(SC)nc2)C1` (stereo not drawn), 97.81%. Regarding `CC(=O)N1C[C@@H](c2ccsc2)[C@@H]2CN(CC3CCCCC3)CC[C@@H]21`, the “Percent Effect” value came out at 84.31%. With `CN(Cc1ccco1)c1ccc(-c2nccn2C)nn1`, the “Percent Effect” value stood at -4.631%. As to `COCCN1CCC(CNC(=O)C2(c3cccc(Cl)c3)CC2)C1` (stereo not drawn), the “Percent Effect” value was 119%. The same measure for `Cc1csc(CNCC2CCCN(C(=O)OC(C)(C)C)C2)n1` (stereo not drawn): 11.13%. In the case of `CC(O)C1CCN(C(=O)Nc2nc(-c3ccccc3)ns2)CC1` (stereo not drawn), the “Percent Effect” value is reported as -6.98%.

On to `CN(C)C(=O)c1ccc(-c2cscn2)cc1`, for which the “Percent Effect” value was -9.809%.

As to `NC(=O)N1CCCC(C(=O)N2CCc3c(nc(CC4CC4)[nH]c3=O)C2)C1` (stereo not drawn), the “Percent Effect” value is 10.65%.

For the molecule `CCOC(=O)c1nnc2ccccc2c1N1CCN(C(C)C)CC1`, the “Percent Effect” value came to -0.1532%. Turning to `COc1ccc(-c2noc(C(=O)NCCN3CCCCC3)n2)cc1OC`, the “Percent Effect” value is given as -3.645%.

With `Cc1ccc(-c2ccnc(N3CCC4(CC3)CNC(=O)C4)n2)c(C)n1`, the “Percent Effect” value is recorded as -12.24%. `CCCn1ncc(-c2ccnc(NC3CC(C)(C)NC(C)(C)C3)n2)c1C`: the “Percent Effect” value came to 10.1%.

Consider `CN(C)CCOCc1nnc2n1CCN(Cc1ccco1)C2.O=C(O)C(F)(F)F.O=C(O)C(F)(F)F`, for which the “Percent Effect” value is -14.14%. With `CCSc1ccc(NC(=O)NC2CCc3[nH]ncc3C2)cn1` (stereo not drawn), the “Percent Effect” value is recorded as -2.569%.

For the molecule `CC(CCN1CCOCC1)NC(=O)c1cccc(C(F)(F)F)c1F` (stereo not drawn), the “Percent Effect” value was determined as -6.149%.

For the molecule `CNS(=O)(=O)c1cccc(C(C)NCc2cccc(O)c2)c1` (stereo not drawn), the “Percent Effect” value amounted to -12.85%.

As to `O=C(NCCN1CCCCCC1=O)c1n[nH]c(=O)c2ccccc12`, the “Percent Effect” value was -2.472%. Take `CC(O)(CCc1ccccc1)CNC(=O)c1ccsc1` (stereo not drawn): the “Percent Effect” value was 16.96%.

As for `CCn1ccnc1CN1CCN(CC(O)c2ccccc2)CC1` (stereo not drawn), the “Percent Effect” value was found to be -0.4709%. With `CCc1noc(C)c1C(=O)Nc1cnn(CC(=O)NC2CCCC2)c1`, the “Percent Effect” value was 1.161%. `CN(CCc1cn[nH]c1)Cc1nc(Cc2cccc(C(F)(F)F)c2)no1`: the “Percent Effect” value is listed as -3.312%.

Take `Cc1ccc(CC2CCCN(S(C)(=O)=O)C2)nc1` (stereo not drawn): the “Percent Effect” value was found to be 114.6%. Turning to `CCN1CCN(c2ccc(F)cc2C(C)NCc2nc(C)no2)CC1` (stereo not drawn), the “Percent Effect” value turned out to be 5.378%. Consider `O=C(Cn1ccc2ccccc21)Nc1cc(N2CCCC2)ncn1`, for which the “Percent Effect” value is reported as -7.456%. As for `Cn1ccnc1COc1ccc(CO)cc1`, the “Percent Effect” value is reported as 4.503%. `O=C(O)C(F)(F)F.O=S1(=O)NCC2(CCN(c3ncccn3)CC2)COc2ccccc21`: the “Percent Effect” value was 7.267%. In the case of `Cc1nc(CNC(=O)CCN2CCN(c3ccccn3)CC2)oc1C`, the “Percent Effect” value is on record as -3.101%. Turning to `Cc1cc(-c2ccc(C(=O)O)cc2)nc(C2CCN(C(C)C)CC2)n1`, the “Percent Effect” value came out at 108.9%. On to `CCCn1ccnc1CN1C[C@@H](CN2CCCN(C)CC2)[C@@H](CO)C1`, for which the “Percent Effect” value is recorded as 7.413%.

(Values after ChEMBL document CHEMBL3988442, “University of Dundee, Small-Polar-MMV Screening Library” (2021).)
